This is an account of results in PubChem BioAssay AID1974 (The Scripps Research Institute Molecular Screening Center, 2009).

Among all 300,000 compounds or so, about 3,200 (1.1%) were called active. What follows is part of a selection rich in actives, with near analogues and random picks from the rest. Unmarked numbers belong to inactive results.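 The calls were made as follows: active = inhibition above the campaign mean inhibition plus 3 SD (cut at about 35% in these data); inactive = the rest.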

In the test the target is Glutathione S-transferase omega-1 (Homo sapiens) (UniProt P78417). The test is described as follows: human GSTO1 enzyme inhibition – biochemical, fluorescence polarization, counter-screen for RBBP9 inhibitor project, primary screen (AID 1974).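 Also: 0% = GSTO1-1 with DMSO and 100% = wells lacking GSTO1-1 enzyme.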 Particulars: recombinant GSTO1, activity-based probe fluorescence polarization; at 5.96 µM; hits give high values. (Fluorescence polarisation rises when a labelled molecule tumbles more slowly, as on binding a larger partner.)
Glutathione S-transferase omega-1 (Homo sapiens), sequence (P78417 whole entry, looked up): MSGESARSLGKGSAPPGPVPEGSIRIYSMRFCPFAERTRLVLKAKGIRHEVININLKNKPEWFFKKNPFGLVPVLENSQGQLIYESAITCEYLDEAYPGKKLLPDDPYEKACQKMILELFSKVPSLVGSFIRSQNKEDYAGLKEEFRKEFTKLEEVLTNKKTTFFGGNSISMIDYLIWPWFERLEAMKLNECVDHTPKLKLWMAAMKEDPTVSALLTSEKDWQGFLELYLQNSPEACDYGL
For the compound `CCCC(=O)Nc1ccc2c(c1)nc(CCNC(=O)c1ccco1)n2C`, the inhibition (usually the drop in the measured response relative to a control, in per cent) is 5.94%.
The same measure for `CC(C)Cn1c(N)c(C(=O)NCc2cccs2)c2nc3ccccc3nc21`: 38.5% (active); for `COC(=O)c1ccc2ccccc2c1OC1OC(CO)C(O)C(O)C1NC(C)=O` (configuration not stated): 2.04%; for `CC(=O)CC(CC(=O)NC1CCCCC1)c1ccccc1` (configuration not stated): 5.92%.
Take `CCCCCCSc1ccc([C@@H]2[C@@H]3C(=O)N(CC)C(=O)[C@@H]3[C@]3(C(=O)OC)CCCCN23)cc1OC`: the inhibition is -5.28%.
The same measure for `COC(=O)CCCC1=CC2=C(c3ccccc3)C(=O)C(C)(OC(=O)C3CCCC3)C(=O)C2=CN1c1ccc(OC)cc1` (configuration not stated): 40% (active); for `CCOC(=O)c1cnc2nc(SCc3ccccc3Cl)[nH]n2c1=O`: -25.6%.
Consider `O=[N+]([O-])c1ccc(N/N=C2/CCCCC2c2ccccn2)c([N+](=O)[O-])c1` (configuration not stated), for which the inhibition is 27.8%.
The same measure for `Cc1ccc([N+](=O)[O-])cc1S(=O)(=O)N1CCCN(C)CC1`: 2.63%; for `Cc1cc(Cl)c(S(=O)(=O)N(C)C)cc1OCC(N)=O`: -3.27%; for `CCc1nnc(NC(=O)CSc2nc3c(c(=O)n2-c2ccccc2OC)SCC3)s1`: 35.6% (active).
For `CC1(C)S[C@@H]2[C@H](N=CN3CCCCCC3)C(=O)N2[C@H]1C(=O)O` the value was 1.77%; for `COc1ccccc1CN1CC(C(=O)NCCc2cn[nH]c2)CCC1=O` (configuration not stated), -2.71%.
For `O=[N+]([O-])c1ccc(S(=O)(=O)Nc2cccc(-c3ccc(N4CCCC4)nn3)c2)cc1` the value was -8.25%.
`CC[N+](C)(CC)CCC[n+]1c(-c2ccccc2)c2cc(N)ccc2c2ccc(N)cc21`: the inhibition was 92.8% (active).
The same measure for `Cn1ccsc1=NC(=O)c1cc(S(=O)(=O)N2CCOCC2)ccc1Cl`: -4.31%.
For `Cc1ccc2nc(-c3ccncc3)cc(C(=O)Nc3ccncc3)c2c1` the value was 0.09%; for `COc1ccc(-c2cnc(SCCNC(=O)c3ccc4c(c3)OCO4)[nH]2)cc1`, -3.18%.
The same measure for `Cc1cccn2c(=O)nc(SCC(=O)NCc3ccccc3Cl)nc12`: 0.44%; for `CCOc1ccc(/C=C/C(=O)OCC(=O)c2ccccc2OC)cc1OC`: -2.58%; for `C=CCNC(=O)c1ccccc1SCc1c(C)noc1C`: 55.2% (active).
With `Cc1cc(C)cc(NC(=O)NCc2ccccn2)c1`, the inhibition is 0.33%.
On to `COc1ccc(CN(C)C(=O)CC(c2ccccc2)c2ccccc2)cc1`, for which the inhibition was -5.61%.
Regarding `CCCCn1c(N)c(N(CC(C)C)C(=O)CN(C)S(=O)(=O)c2ccc(F)cc2)c(=O)[nH]c1=O`, the inhibition is 16.4%.
The same measure for `COc1ccc2c(c1)OC(O)(C(F)(F)C(F)F)CC2=O` (configuration not stated): 42% (active); for `COc1cc(NC(=O)CSC(=S)N2CCCC2)c(OC)cc1Cl`: 1.86%; for `Cc1ccsc1/C=N/Nc1ccc(Cl)nn1`: -1.2%.
For `CC(OC(=O)CCC(=O)c1ccccc1)C(=O)Nc1ccc(F)cc1` (configuration not stated) the value was 3.4%.
As to `Cc1nc2ccccc2c(=O)n1-c1ccc(F)c(NC(=O)c2cccs2)c1`, the inhibition was -6.66%.
The same measure for `CC1(OC(=O)CCc2ccccc2)C(=O)C=C2C=C(c3ccc(C#N)cc3)N(CCc3ccccn3)C=C2C1=O` (configuration not stated): 27.9%; for `COc1ccc(S(=O)(=O)N2CCOCC2)cc1NC(=O)CSc1ncnc2ccccc12`: 38.4% (active); for `CCN(CC(=O)Nc1c(F)cccc1F)C(=O)c1ccc(S(=O)(=O)N2CCCCC2)cc1`: 3.32%.
For `COc1ccc(CNC(=O)CNC(=O)c2sc3ccccc3c2Cl)cc1OC` the value was -3.56%; for `O=C(Nc1ccc(S(=O)(=O)N2CCCCC2)cc1)C1CCN(C(=O)c2ccc(F)cc2)CC1`, -4.69%; for `c1coc(-c2nc3nc4ccccc4n3nc2-c2ccco2)c1`, 47.1% (active).
For `COc1ccc(CCNC(=O)COC(=O)C2CCCCC2)cc1` the value was 3.87%; for `Cc1ccccc1S(=O)(=O)N1[C@@H](c2cccc(Cl)c2)C(C(=O)O)=CC[C@H]1c1ccc(Cl)cc1`, -219%.
Turning to `Cc1cccc(C(C)C)c1NC(=O)COC(=O)C1CC(=O)N(Cc2ccccc2)C1` (configuration not stated), the inhibition is 7.97%.
Consider `OCC[C@H]1C[C@H](O)[C@@H](O)[C@]2(Cc3ccccc3CO2)O1`, for which the inhibition is 2.49%.
The same measure for `CO[C@@H]1[C@@H](OC(N)=O)[C@@H](O)C(Oc2ccc3c(O)c(NC(=O)c4ccc(O)c(CC=C(C)C)c4)c(=O)oc3c2C)OC1(C)C` (some centres not stated): 2.82%; for `Cc1n[nH]c(=O)c2c(NC(=O)CSc3ccccc3F)oc(C)c12`: -2.53%; for `CC(=O)C12CC(C)=C(C)CC1CC1C3CCC4=CC(=O)CCC4(C)C3CCC12C` (configuration not stated): 0%.
`CN(CC(=O)Nc1cccc(F)c1)C(=O)C1CSC2(C)CCC(=O)N12` (configuration not stated): the inhibition is -10.9%.
`CSc1nsc(NC(=O)Nc2ccccc2)n1`: the inhibition is -11%.
For `CNC(=S)NNC(=O)c1oc2nc(-c3ccccc3)cc(-c3ccco3)c2c1N` the value was 3.57%; for `O=c1[nH]c(/C=C/c2cccc(Br)c2)nc2ccccc12`, -7.5%; for `CCOC(=O)COc1cc(O)c2c(=O)cc(-c3ccccc3)oc2c1`, 4.45%.
For `Cn1c(SCC(=O)N/N=C/c2ccc(O)c(O)c2)nc2ccccc21` the value was 52% (active); for `Cc1ccc(SCCSc2ncccn2)cc1`, -0.48%; for `COc1ccc(CNC(=O)[C@@H]2CC=C[C@@H]3CCN(C4CC4)C(=O)[C@@H]32)cc1`, -0.21%.
In the case of `CC1(C)C/C(=N/Nc2ccc([N+](=O)[O-])cc2[N+](=O)[O-])C(C)(C)O1`, the inhibition is -2.6%.
The same measure for `O=C(c1ccncc1)N1CCN(S(=O)(=O)c2cc(C(F)(F)F)cc(C(F)(F)F)c2)CC1`: 2.8%.
With `Cc1ccc(CSCC(=O)N(C)CC(=O)Nc2ccc(C)cc2)cc1`, the inhibition is -11.5%.
Regarding `O=C(CCl)NNc1cccc(Cl)n1`, the inhibition is 50.5% (active).
The same measure for `O=C1NCCn2nc3ccccc3c21`: 3.49%.
The same measure for `COc1ccc(NC(=O)CSc2nc(C)cs2)cc1`: 4.13%; for `CCCNC(=O)c1c(N)n(-c2ccc(S(N)(=O)=O)cc2)c2nc3ccccc3nc12`: -3.18%; for `O=C(Cn1c(-c2ccccn2)nc2ccccc21)NCCN1CCOCC1`: 98.3% (active).
As for `Cn1c(-c2ccc(C(F)(F)F)cc2)cc2onc(-c3ccccc3)c2c1=O`, the inhibition is 4.73%.
The same measure for `Cc1noc(C)c1C(=O)N1CCOCC1`: -8.26%; for `CCc1nnc(NC(=O)CSc2nc(SC)ns2)s1`: 47.1% (active).
The same measure for `COc1ccc(C(CNC(=O)c2cccc(S(=O)(=O)Nc3ccccc3Cl)c2)N2CCOCC2)cc1` (configuration not stated): -26.9%.
For `C/C(=N\NC(=O)CC(C)C)c1c(C(F)(F)F)[nH]n(-c2nc3ccccc3s2)c1=O` the value was -27.6%; for `O=C(CSc1cccc2cccnc12)N/N=C/c1cccnc1`, 36.6% (active).
Turning to `O=[N+]([O-])c1ccc(N/N=C/c2ccccc2)cc1`, the inhibition was 2.07%.
With `CC1CCC(CN2CCN=C2N(C)C)CC1` (configuration not stated), the inhibition is 1.09%.
For `Cc1ccc2nc(NC(=O)C3CSC4(C)CCC(=O)N34)sc2c1` (configuration not stated) the value was 1.93%.
Take `CCOC(=O)[C@H]1[C@H]2COc3ccc(Cl)cc3[C@@H]2N2C(=O)c3cc(C)ccc3NC(=O)[C@@]12C`: the inhibition is 1.13%.
For `O=c1oc2ccccc2cc1-c1csc(Nc2ccc(O)cc2)n1` the value was 5.73%; for `Cc1[nH][nH]c(=O)c1C(c1ccc2c(c1)OCO2)c1c(C)[nH][nH]c1=O`, 17.4%; for `Cc1cc(C)c(S(=O)(=O)NCC(c2ccc3c(c2)OCO3)N2CCOCC2)c(C)c1` (configuration not stated), 3.98%.
The same measure for `O=C(CCCn1c(SCC(=O)c2ccccc2)nc2ccccc2c1=O)NCC1CCCO1` (configuration not stated): -0.93%; for `COc1ccc(S(=O)(=O)/N=C2\C=C(NS(=O)(=O)c3ccccc3)C(=O)c3ccccc32)cc1`: 58.3% (active).
Consider `CN(C)[C@@H]1C(=O)C(C(N)=O)=C(O)[C@@]2(O)C(=O)C3=C(O)c4c(O)ccc(Cl)c4[C@@H](O)[C@H]3C[C@@H]12`, for which the inhibition is 69.1% (active).
For `CC(C)(C)OC(=O)c1c(N)n(CCCN2CCCC2=O)c2nc3ccccc3nc12` the value was 63.9% (active).
Turning to `Nc1c(-c2ccccc2)nnn1Cc1ccccc1`, the inhibition was 16.3%.
As to `O=c1c2ccccc2ncn1/N=C/c1ccccc1`, the inhibition was -0.07%.
Take `O=C(Cc1ccc(Cl)cc1)NC(=S)Nc1ccccc1O`: the inhibition is -0.02%.
On to `CCN(C(=O)COC(=O)c1cc(NS(=O)(=O)c2ccc(Cl)c([N+](=O)[O-])c2)ccc1O)C1CCCCC1`, for which the inhibition was 38.5% (active).
For the compound `CCOc1cc(/C=N/NC(=O)c2cccc(S(=O)(=O)N3CCOCC3)c2)ccc1OCC(=O)N(C)C`, the inhibition is 5.36%.
The same measure for `COc1ccc(C(CCN(Cc2ccc(OC)c(OC)c2)C(=O)CCl)c2ccccc2)cc1` (configuration not stated): 87% (active).
The same measure for `Cc1ccc(NC(=O)CSc2cccc3cccnc23)c(C)c1`: 14.1%; for `Cc1csc(NC(=O)NC2(C(F)(F)F)Oc3ccccc3O2)n1`: 28.1%.
For `Clc1ccccc1CSc1nnc(-c2ccco2)c(-c2ccco2)n1` the value was 53% (active).
As for `NC(=O)NCCCC(=O)O`, the inhibition is 6.89%.
Turning to `CC(=O)N(C)c1ccc(NC(=O)C(F)(F)F)cc1`, the inhibition was 2.55%.
For `Cc1nc2ccccc2c(=O)n1-c1ccc(NS(=O)(=O)c2ccc(F)cc2F)cc1` the value was -1.88%; for `CCOc1ccc(/C=N/NC(=O)CSc2ccccn2)cc1O`, 1.26%; for `COc1ccccc1CC(=O)NCCc1c[nH]c2ccccc12`, 5.81%.
The same measure for `Cc1ccc(Cn2nnc3c(=O)[nH]c(C4CCN(S(=O)(=O)/C=C/c5ccccc5)CC4)nc32)cc1`: -24.4%; for `COc1ccc(C(=O)NCC(=O)N/N=C/c2ccc([N+](=O)[O-])s2)cc1OC`: 27.8%; for `Cc1cc(Cl)c(S(=O)(=O)Nc2ccc3c(c2)OCCO3)cc1OCC(N)=O`: 35.7% (active).
